This is part of a sample that, as a whole, favours compounds with a hit. Of some 79,000 tested, about 15% had one in any assay. A number with no mark means an inactive call. Active and inactive are the calls of the source. Cut-off read from the data, not from the text of the source: active = growth inhibition above about 70%; inactive = the rest. Where a SMILES comes first, the peptide text is derived from it. [ ]: non-standard residue; d: D form. Nva = CCC[CH](N)C(=O)O

A short description of experiment [1]: NCI Yeast Anticancer Drug Screen. Data for the rad50 strain (AID 155).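 Note: 0% = growth of vehicle-only cultures of the same strain.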 To be noted: S. cerevisiae rad50 strain growth inhibition, active compounds read high. The method in brief: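 Readout: growth inhibition relative to vehicle-treated cultures. Compound exposure was carried out in a genetically defined yeast strain deficient in DNA damage repair.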
The nature of experiment [2]: NCI Yeast Anticancer Drug Screen. Data for the mec2-1 strain (AID 157). To be noted: S. cerevisiae mec2-1 strain, active compounds read high. The method in brief: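 Yeast mec2-1 mutant treated with compound. Readout: growth inhibition vs vehicle controls.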
Experiment [3] is described as follows: NCI Yeast Anticancer Drug Screen. Data for the sgs1 mgt1 strain (AID 161).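 Note: 0% = growth of cultures given vehicle only.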 To be noted: S. cerevisiae sgs1 mgt1 strain, active compounds read high. The method in brief:
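Inhibition of yeast growth, normalised to vehicle-treated controls, is reported for a strain bearing genetic alterations in DNA damage repair.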

The nature of experiment [4]: NCI Yeast Anticancer Drug Screen. Data for the cln2 rad14 strain (AID 165).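 Note: 0% = growth equal to vehicle treated cultures.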 To be noted: S. cerevisiae cln2 rad14 strain, active compounds read high. The method in brief:
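cln2 rad14 yeast strain; compound exposure; growth inhibition read vs vehicle controls.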

Experiment [5] can be described thus: NCI Yeast Anticancer Drug Screen. Data for the bub3 strain (AID 167). To be noted: S. cerevisiae bub3 mutant strain, active compounds read high. The method in brief: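 Readout: yeast growth inhibition, expressed relative to vehicle-only wells. The test organism is a mutant strain from a panel with lesions in DNA repair or checkpoint genes.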
A short description of experiment [6]: NCI Yeast Anticancer Drug Screen. Data for the mlh1 rad18 strain (AID 175). To be noted: S. cerevisiae mlh1 rad18 strain growth inhibition, active compounds read high. The method in brief: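 Yeast w/ defined DNA-repair lesions; compound exposure; growth vs vehicle controls → % inhibition.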
[7] abbreviates: at 5.0 µM (retest, dose inferred, filed as 0.5).
[8] abbreviates: at 50.0 µM (retest, dose inferred, filed as 5.0).

Regarding `COc1ccc(CC/C(=N/O)c2ccccc2)cc1`, the growth inhibition is 0% in experiment [1] (setting [7]); 92% (active) in experiment [1] (setting [8]); 97% (active) in experiment [1] (at 50.0 µM); -3% in experiment [2] (setting [7]); 97% (active) in experiment [2] (setting [8]); 96.9% (active) in experiment [2] (at 50.0 µM). Also, the growth inhibition in experiment [3] (setting [7]) is 8%; in experiment [3] (setting [8]), 94% (active); in experiment [3] (at 50.0 µM), 93.8% (active); in experiment [4] (setting [7]), -10%; in experiment [4] (setting [8]), 74% (active); in experiment [4] (at 50.0 µM), 97% (active). Further, the growth inhibition is 1% in experiment [5] (setting [7]); 90% (active) in experiment [5] (setting [8]); 98% (active) in experiment [5] (at 50.0 µM); -9% in experiment [6] (setting [7]); 96% (active) in experiment [6] (setting [8]); 96.9% (active) in experiment [6] (at 50.0 µM).
Turning to `CC(=O)OC1CCC(C(C)(C)C)C(C)C1` (stereo not given), the growth inhibition in experiment [1] (setting [7]) was 3%; in experiment [1] (setting [8]), 43%; in experiment [1] (at 50.0 µM), 11.4%; in experiment [2] (setting [7]), 5%; in experiment [2] (setting [8]), 70% (active); in experiment [2] (at 50.0 µM), 45.5%. Further, the growth inhibition was 6% in experiment [3] (setting [7]); 42% in experiment [3] (setting [8]); 43.4% in experiment [3] (at 50.0 µM); 2% in experiment [4] (setting [7]); 68% in experiment [4] (setting [8]); 9.55% in experiment [4] (at 50.0 µM). The growth inhibition was -4% in experiment [5] (setting [7]); 67% in experiment [5] (setting [8]); 32.9% in experiment [5] (at 50.0 µM); 3% in experiment [6] (setting [7]); 47% in experiment [6] (setting [8]); 29.5% in experiment [6] (at 50.0 µM).
As for `Clc1cccc2c(-c3ccccc3)c3cccc(Cl)c3cc12`, the growth inhibition is 4% in experiment [1] (setting [7]); 45% in experiment [1] (setting [8]); 58.8% in experiment [1] (at 50.0 µM); 3% in experiment [2] (setting [7]); 50% in experiment [2] (setting [8]); 39.6% in experiment [2] (at 50.0 µM). Also, the growth inhibition in experiment [3] (setting [7]) was 8%; in experiment [3] (setting [8]) it was 35%; in experiment [3] (at 50.0 µM), 42.2%; in experiment [4] (setting [7]) it was 6%; in experiment [4] (setting [8]), 54%; in experiment [4] (at 50.0 µM) it was 50.9%. The growth inhibition in experiment [5] (setting [7]) was -2%; in experiment [5] (setting [8]), 51%; in experiment [5] (at 50.0 µM), 36.2%; in experiment [6] (setting [7]), 1%; in experiment [6] (setting [8]), 68%; in experiment [6] (at 50.0 µM), 91.4% (active).
`Oc1cc(Br)cc2cc(Cl)cnc12`: the growth inhibition is 99% (active) in experiment [1] (setting [7]); 89% (active) in experiment [1] (setting [8]); 84.5% (active) in experiment [1] (at 50.0 µM); 97% (active) in experiment [2] (setting [7]); 87% (active) in experiment [2] (setting [8]); 84.5% (active) in experiment [2] (at 50.0 µM). Also, the growth inhibition is 98% (active) in experiment [3] (setting [7]); 93% (active) in experiment [3] (setting [8]); 79.8% (active) in experiment [3] (at 50.0 µM); 98% (active) in experiment [4] (setting [7]); 88% (active) in experiment [4] (setting [8]); 80% (active) in experiment [4] (at 50.0 µM). In addition, the growth inhibition in experiment [5] (setting [7]) was 98% (active); in experiment [5] (setting [8]), 86% (active); in experiment [5] (at 50.0 µM), 83.1% (active); in experiment [6] (setting [7]), 98% (active); in experiment [6] (setting [8]) it was 81% (active); in experiment [6] (at 50.0 µM) it was 75.5% (active).
For `CCCC(N)C(=O)NC(C(=O)O)C(C)C` (stereo not given) (H-[Nva]-Val-OH; configuration not given here), the growth inhibition in experiment [1] (setting [7]) was -2%; in experiment [1] (setting [8]), -11%; in experiment [1] (at 50.0 µM), 38.1%; in experiment [2] (setting [7]), -2%; in experiment [2] (setting [8]) it was -3%; in experiment [2] (at 50.0 µM), 51.9%. In addition, the growth inhibition in experiment [3] (setting [7]) was 1%; in experiment [3] (setting [8]), -5%; in experiment [3] (at 50.0 µM), 17.1%; in experiment [4] (setting [7]), 1%; in experiment [4] (setting [8]), -5%; in experiment [4] (at 50.0 µM), 86% (active). For the same compound, the growth inhibition was 2% in experiment [5] (setting [7]); -3% in experiment [5] (setting [8]); 62% in experiment [5] (at 50.0 µM); -2% in experiment [6] (setting [7]); -9% in experiment [6] (setting [8]); 8.4% in experiment [6] (at 50.0 µM).
`CCC(c1ccc(O)cc1)C(CC)c1ccc(OCC(N)=O)cc1` (stereo not given): the growth inhibition in experiment [1] (setting [7]) is 10%; in experiment [1] (setting [8]), -5%; in experiment [1] (at 50.0 µM), 90.1% (active); in experiment [2] (setting [7]) it was 0%; in experiment [2] (setting [8]) it was -10%; in experiment [2] (at 50.0 µM), 80.5% (active). The growth inhibition is -16% in experiment [3] (setting [7]); 7% in experiment [3] (setting [8]); 89.8% (active) in experiment [3] (at 50.0 µM); -18% in experiment [4] (setting [7]); -22% in experiment [4] (setting [8]); 78.8% (active) in experiment [4] (at 50.0 µM). For the same compound, the growth inhibition in experiment [5] (setting [7]) is -15%; in experiment [5] (setting [8]), 27%; in experiment [5] (at 50.0 µM), 93% (active); in experiment [6] (setting [7]), 20%; in experiment [6] (setting [8]) it was 44%; in experiment [6] (at 50.0 µM), 91.3% (active).
Turning to `O=C(O)C1CCC(CC2CC3CCC2C3)CC1` (stereo not given), the growth inhibition in experiment [1] (setting [7]) was -146%; in experiment [1] (setting [8]), 79% (active); in experiment [1] (at 50.0 µM), 74.7% (active); in experiment [2] (setting [7]) it was -54%; in experiment [2] (setting [8]), 54%; in experiment [2] (at 50.0 µM) it was 88.5% (active). The growth inhibition is -58% in experiment [3] (setting [7]); 85% (active) in experiment [3] (setting [8]); 41.8% in experiment [3] (at 50.0 µM); -79% in experiment [4] (setting [7]); 65% in experiment [4] (setting [8]); 44.2% in experiment [4] (at 50.0 µM). The growth inhibition is -73% in experiment [5] (setting [7]); 69% in experiment [5] (setting [8]); 73.3% (active) in experiment [5] (at 50.0 µM); -125% in experiment [6] (setting [7]); 86% (active) in experiment [6] (setting [8]); 53.8% in experiment [6] (at 50.0 µM).
As for `O=C(C(=O)n1ncc(Cl)c(Cl)c1=O)n1ncc(Cl)c(Cl)c1=O`, the growth inhibition is 5% in experiment [1] (setting [7]); 7% in experiment [1] (setting [8]); 18.6% in experiment [1] (at 50.0 µM); -5% in experiment [2] (setting [7]); 10% in experiment [2] (setting [8]); 70.9% (active) in experiment [2] (at 50.0 µM). The growth inhibition is 5% in experiment [3] (setting [7]); 8% in experiment [3] (setting [8]); 44.9% in experiment [3] (at 50.0 µM); -6% in experiment [4] (setting [7]); -15% in experiment [4] (setting [8]); 13.8% in experiment [4] (at 50.0 µM). In addition, the growth inhibition was -2% in experiment [5] (setting [7]); -1% in experiment [5] (setting [8]); 36.9% in experiment [5] (at 50.0 µM); 0% in experiment [6] (setting [7]); 3% in experiment [6] (setting [8]); 65.9% in experiment [6] (at 50.0 µM).
Consider `O=C(O)CCCCCCCCCCOc1ccc(Cl)cc1Cl`, for which the growth inhibition in experiment [1] (setting [7]) was -3%; in experiment [1] (setting [8]), -8%; in experiment [1] (at 50.0 µM), 98% (active); in experiment [2] (setting [7]), -2%; in experiment [2] (setting [8]) it was -2%; in experiment [2] (at 50.0 µM) it was 99.1% (active). Moreover, the growth inhibition in experiment [3] (setting [7]) is 0%; in experiment [3] (setting [8]), -3%; in experiment [3] (at 50.0 µM), 94.3% (active); in experiment [4] (setting [7]), 1%; in experiment [4] (setting [8]), -8%; in experiment [4] (at 50.0 µM), 5.5%. The growth inhibition is -1% in experiment [5] (setting [7]); 2% in experiment [5] (setting [8]); 99.3% (active) in experiment [5] (at 50.0 µM); 0% in experiment [6] (setting [7]); -1% in experiment [6] (setting [8]); 98.2% (active) in experiment [6] (at 50.0 µM).
In the case of `Cc1ccc(C2(O)CCN(Cc3ccccc3)CC2)cc1`, the growth inhibition in experiment [1] (setting [7]) is 30%; in experiment [1] (setting [8]), 85% (active); in experiment [1] (at 50.0 µM), 56.5%; in experiment [2] (setting [7]) it was 39%; in experiment [2] (setting [8]), 99% (active); in experiment [2] (at 50.0 µM), 8.3%. The growth inhibition is 47% in experiment [3] (setting [7]); 72% (active) in experiment [3] (setting [8]); 70% (active) in experiment [3] (at 50.0 µM); 75% (active) in experiment [4] (setting [7]); 89% (active) in experiment [4] (setting [8]); 61.8% in experiment [4] (at 50.0 µM). Besides, the growth inhibition in experiment [5] (setting [7]) is 64%; in experiment [5] (setting [8]), 81% (active); in experiment [5] (at 50.0 µM) it was 41%; in experiment [6] (setting [7]) it was 37%; in experiment [6] (setting [8]) it was 98% (active); in experiment [6] (at 50.0 µM) it was 47%.

For the origin of these results see PubChem BioAssay (NCI).
